TexasRed fluor – Total Fluorescence Counterscreen for Inhibitors of the Interaction of Thyroid Hormone Receptor and Steroid Receptor Coregulator 2 | AID 1479, 2009 | hit rate 0.29% among 280,000 | Potency, µM (highest dose often 106 µM), for the others: top-dose fluorescence change, negative = quenching | TRb/SRC2 Texas Red total fluorescence interference; active = well fitted curve in either direction with a large enough effect; inconclusive = small, poorly fitted or top-dose-only effect
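Human TRb ligand-binding domain at 0.6 uM with 20 nM Texas Red SRC2 peptide in Tris buffer containing 1 uM T3 and 5% DMSO, incubated with compound 5 h at ambient temperature. Total fluorescence (555/632 nm) calculated as parallel + 2 × perpendicular.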
TRb SRC2 PPI – qHTS for Inhibitors of the Interaction of Thyroid Hormone Receptor and Steroid Receptor Coregulator 2 | Thyroid hormone receptor beta (Homo sapiens), P10828 | TRbeta-SRC2 peptide binding, fluorescence polarization; receptor liganded with 1 µM T3 | Potency, µM (top dose mostly 106 µM), for the others: at the highest dose activity change, negative = inhibition, hits mostly inhibitors | hit rate 0.065% among 280,000 | AID 1469, 2008;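 note: plate controls were bound peptide for no effect and peptide without receptor for full effect; nearly all actives have a fitted effect of over 50% in size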
Target sequence (P10828 whole entry, looked up): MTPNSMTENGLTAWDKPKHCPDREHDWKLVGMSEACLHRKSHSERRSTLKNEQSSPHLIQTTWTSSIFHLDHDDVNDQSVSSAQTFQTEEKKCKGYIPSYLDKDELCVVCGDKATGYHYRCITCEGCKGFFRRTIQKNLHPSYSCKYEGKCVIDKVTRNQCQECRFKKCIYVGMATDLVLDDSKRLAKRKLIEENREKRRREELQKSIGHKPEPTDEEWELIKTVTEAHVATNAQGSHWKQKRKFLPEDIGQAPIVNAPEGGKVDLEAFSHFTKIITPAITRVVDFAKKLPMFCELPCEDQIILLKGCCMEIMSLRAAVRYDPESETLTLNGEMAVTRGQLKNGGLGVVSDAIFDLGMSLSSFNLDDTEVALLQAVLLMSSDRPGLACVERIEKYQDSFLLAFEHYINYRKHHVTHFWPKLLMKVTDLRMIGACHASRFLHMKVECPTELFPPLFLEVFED
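Human TRb ligand-binding domain (0.6 uM) is mixed with 20 nM Texas Red SRC2 peptide and 1 uM T3; after compound addition and 5 hr at ambient temperature, polarization is measured and normalized to unbound and bound controls.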
Tau fluor cs – Counterscreen qHTS for Inhibitors of Tau Fibril Formation, Fluorescence Polarization; tau K18 P301L Alexa594 fluorescence, heparin fibrillization; Potency, µM (highest dose often 57.7 µM), for the others: at the top dose activity change, negative = decrease; hit rate 0.93% among 280,000; note: nearly all actives have a fitted effect of over 55% in size
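Human K18 P301L tau (15 uM unlabeled plus 0.24 uM Alexa 594-labeled, final) in 100 mM sodium acetate pH 7 was mixed with compound and 20 uM heparin and incubated 6 hr at 37 C.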
Tau fibril ThT – qHTS for Inhibitors of Tau Fibril Formation, Thioflavin T Binding | recombinant tau K18 P301L (four-repeat tau fragment), heparin-induced fibrillization, ThT fluorescence | hit rate 2.1% among 270,000 | Potency, µM (doses to about 57.4 µM), for inactives: at the top dose activity, negative = inhibition, hits mostly inhibitors | Microtubule-associated protein tau (Homo sapiens), P10636; note: nearly all actives have a fitted effect of over 55% in size
Target sequence (P10636 561-689 P618L limits assumed): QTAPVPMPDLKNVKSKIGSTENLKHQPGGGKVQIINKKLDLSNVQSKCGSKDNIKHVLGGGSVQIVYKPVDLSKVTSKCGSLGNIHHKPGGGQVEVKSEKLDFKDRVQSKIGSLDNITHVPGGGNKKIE
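K18 P301L tau (15 uM + 0.24 uM Alexa 594-tagged), heparin 20 uM, NaOAc pH 7, 6 h 37 C; ThT 30 uM, 1 h RT, ex 450/em 510 nm.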
Tau fibril FP – qHTS for Inhibitors of Tau Fibril Formation, Fluorescence Polarization; Potency, µM (highest dose often 57.7 µM), for the others: top-dose activity, negative = inhibition, usual class: inhibitors; AID 1468, 2008; Microtubule-associated protein tau (Homo sapiens), P10636; hit rate 0.39% among 280,000; K18 P301L tau heparin fibrillization, Alexa594 FP, 6 h; note: nearly all actives have a fitted effect of over 55% in size
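Human K18 P301L fragment (15 uM unlabeled plus 0.24 uM Alexa 594-labeled) in 100 mM sodium acetate pH 7 with compound, aggregation induced by 20 uM heparin for 6 hr at 37 C. ThT (30 uM) added for 1 hr, then Alexa 594 FP read.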
* hit, by the source's call; u = inconclusive; x = not tested or not shown; [ ] = remark or other dose. The list is not random: actives were taken first. Their share in the collection is about 3%. Unless noted, calls come from the whole dose curve; as a rule, active = well fitted curve in the direction sought with a large enough effect; inconclusive = small, poorly fitted or top-dose-only effect, or another doubt; inactive = no such curve, though single readings can be large; an effect the other way counts as inactive or inconclusive. Unless noted, % is set by controls: 0 for no effect and ±100 for the full control effect; potency is the fitted concentration of half-maximal effect.

SMILES	TexasRed fluor	TRb SRC2 PPI	Tau fluor cs	Tau fibril ThT	Tau fibril FP
CC(C)c1nn2c(=O)cc(COC(=O)c3ccc(NC(=O)COc4ccccc4)cc3)nc2s1	-1%	-11%	4%	-1%	7%
Cc1ccc2c(CC(=O)Nc3ccc(S(=O)(=O)N4CCC(C)CC4)cc3)coc2c1	1%	4%	u	8%	10µM*
COc1ccc(CS(=O)(=O)/C(Cl)=C(/Cl)C(=O)Nc2ccc(OC)nc2)cc1	-1%	9%	-28%	7.9µM*	u
COc1ccc(C(=O)NCc2ccc3c(c2)cc(C)n3C)cc1OC	-2%	1%	-11%	-2%	4%
CCNc1ccccc(-c2ccc3ccccc3n2)c1=O	-3%	-1%	-8%	u	8%
COc1ccc(CCNC(=O)c2cc(-c3ccccc3)nc3ccccc23)cc1OC	-3%	0%	-28%	-7%	-8%
CCCC(=O)OC1(C(=O)CO)CCC2C3CCC4=CC(=O)CCC4(C)C3C(O)CC21C (stereo unspecified)	5%	-1%	-12%	-9%	3%
Nc1c(C(=O)Nc2ccc(S(=O)(=O)N3CCCC3)cc2)sc2nc3ccc(OC(F)(F)F)cc3cc12	10%	1%	-25%	5.6µM*	13%
CCC1c2ccc(C)n2CCN1C(=O)Nc1cc(Cl)ccc1OC (stereo unspecified)	-3%	0%	-28%	22µM*	u
CC(=O)N(C)C1=C(O)c2ccccc2C(=O)C1=O	-3%	5%	-21%	28µM*	u
CCOC(=O)c1c(N)sc(C(N)=O)c1C	0%	-11%	1%	-8%	-3%
CCCCN(C)CC(O)Cn1cc(/C=C/C(=O)c2ccc(OCC)cc2)c2ccccc21 (stereo unspecified)	-2%	3%	u	11µM*	-12%
Cc1ccc(C2CC(=O)Nc3cc4c(cc32)OCCO4)cc1 (stereo unspecified)	0.05µM*[quencher]	-17%[53 µM]	-15%	-6%	4%
Cc1cc(NC(=O)Cn2c(=O)nc(-c3ccccc3F)c3cc(Cl)ccc32)ccc1Br	0.035µM*[quencher]	-26%[53 µM]	u	7%	-16%
CC(=O)N(/N=C1\Sc2ccccc2C1=O)c1ccccc1C	0%	-29%	-17%	11µM*	6%
O=C(CS(=O)(=O)c1cccc2nsnc12)NCc1ccccc1Cl	-2%	-6%	5%	2%	1%
Oc1ccc(NC(=S)N=Nc2c(O)[nH]c3ccccc23)cc1	-6%	-1%	u	14µM*	4%
CCOc1ccccc1CNC(=O)c1cn(-c2ccc(OC)cc2)c(=O)c2ccccc12	0%	1%	-6%	u	5%
N#CC1=C(N)C(C#N)(C#N)[C@H](c2c(F)cccc2F)[C@H]2CC3(CC=C12)OCCO3	0%	-7%	-19%	u	u
O=[N+]([O-])c1ccc(N/N=C2\CC3CC=CC23)cc1 (stereo unspecified)	-2%	-1%	u	14µM*	6%
O=C(N/N=C/C(Br)=C/c1ccccc1)C(O)c1ccccc1 (stereo unspecified)	0%	5%	u	-12%	-13%
CCSc1nnc2c(Cl)cc(Cl)cn12	-4%	-3%	7%	0%	7%
O=C(/C=C/c1ccc(Cl)cc1Cl)n1cccn1	-2%	-9%	-7%	7.9µM*	u
Cc1ccc(S(=O)(=O)N(C)C)cc1NC(=O)Nc1ccccc1F	-4%	2%	-6%	-1%	-2%
CCC(C)OC(=O)N1CCCCC1CCO (stereo unspecified)	-10%[201 µM]	-8%[201 µM]	x	x	x
SMILES	TexasRed fluor	TRb SRC2 PPI	Tau fluor cs	Tau fibril ThT	Tau fibril FP
COc1cc(C(CC(=O)Nc2cc(C)ccc2C)N2Cc3ccccc3C2=O)cc(OC)c1OC (stereo unspecified)	1%	6%	-6%	0%	0%
COc1ccc(N/C=C\C(=O)c2ccc(C)cc2)cc1OC	-2%	2%	u	10µM*	3%
Cc1ccc2[nH]c3c(NCc4ccco4)ncnc3c2c1	-1%	-7%	-28%	u	14%
CCN1CCc2c(sc(-n3cccc3)c2C(C)NC(=O)Nc2ccc(Br)cc2)C1 (stereo unspecified)	10%	-1%	u	-4%	25µM*
O=C1NC(=S)S/C1=C\c1ccc(SCc2ccco2)o1	u	u	u	4.5µM*	u
CC(=C1C(=O)c2ccccc2C1=O)N1CCN(C/C=C/c2ccccc2)CC1	2%	-21%	-29%	22µM*	-2%
CCOC(=O)c1ccccc1C	-4%[201 µM]	7%[201 µM]	x	x	x
O=C(NN=C1CCN(Cc2ccccc2)CC1)c1ccccc1O	-6%	3%	-21%	u	-3%
O=c1c2cc3c(cc2n(Cc2ccc(Cl)cc2)c(=O)n1Cc1nc(-c2ccccc2)no1)OCO3	-2%	2%	-7%	3%	-5%
CCCCc1nc2c(c3c1C[C@H](C)OC3)CN(S(=O)(=O)c1ccc(C)cc1)CC2	-5%[11.2 µM]	1%[11.2 µM]	-8%[11.6 µM]	-2%[11.5 µM]	3%[11.6 µM]
CN(Cc1cn[nH]c1-c1ccc2c(c1)OCO2)C1CCOCC1	-2%	5%	12%	3%	5%
O=C(O)c1ccc(N/N=C/C=C/c2ccccc2[N+](=O)[O-])cc1	-3%	-14%	-26%	13µM*	12%
N#Cc1nc(-c2cccs2)oc1NCc1ccc(Cl)cc1	-3%	7%	18µM*[quencher]	-10%	u
COc1ccc(-c2nc(SCC(=O)Nc3ccc4c(c3)OCO4)c(-c3ccc(F)cc3)[nH]2)cc1OC	-2%	0%	u	1%	3%
Brc1cccc(-c2nnn3c2nc(N2CCCCC2)c2ccccc23)c1	-1%	-4%	-19%	-12%	-1%
O=C(Cn1cnc([N+](=O)[O-])c1)Nc1cc(Oc2ccc(Cl)cc2Cl)cc([N+](=O)[O-])c1	-3%	-1%	4.5µM*[quencher]	u	u
O=C(/C=C/c1ccc(S(=O)(=O)N2CCOCC2)cc1)NC(=S)Nc1ccc(N2CCOCC2)cc1	-2%	-12%	u	25µM*	7%
CCc1ccc2occ(CC(=O)Nc3c(C(=O)Nc4ccc(C)cc4)oc4ccccc34)c2c1	1122µM*[quencher]	-24%[53 µM]	-26%	1%	u
CNc1ccc(Br)cc(C(=O)/C=C/c2cccc(OC)c2)c1=O	-10%	1%	u	11µM*	-16%
COc1ccc(CNc2nc(SCc3ccccc3Cl)nc3ccccc23)cc1	-4%	6%	-24%	-12%	-6%
c1ccc2c(c1)ccc1c3ccccc3ccc21	1%[201 µM]	5%[201 µM]	x	x	x
Cc1ccc(S(=O)(=O)Nc2cc3c(cc2NCc2ccccc2)n(C)c(=O)n3C)cc1	-2%	-5%	u	u	u

Source: PubChem
